Source: the supplement of paper PMC13380429

Tested on: Vero E6 infected with SARS-CoV-2
Test: morphology score (similarity to uninfected cells); higher = more like uninfected cells
Conditions: 24 h

Going from `C[N+](C)(C)CCCCCNCC12CC3CC(CC(C3)C1)C2` (10 µM) to `CC(C)(N)CC12CC3CC(CC(C3)C1)C2` [somantadine] (10 µM), the morphology score rises from -0.0308 to 0.178.

Compared with `CNC[C@H](O)c1ccc(O)c(O)c1` [epinephrine] (10 µM), `CC(=O)Nc1cccc(O)c1` [metacetamol] (10 µM) is higher in morphology score: 0.0378 for the first, 0.0448 for the second.

Going from `COc1cc([C@@H]2c3cc4c(cc3[C@@H](O[C@@H]3O[C@@H]5CO[C@@H](C)O[C@H]5[C@H](O)[C@H]3O)[C@H]3COC(=O)[C@H]23)OCO4)cc(OC)c1O` [etoposide] (10 µM) to `NC[C@H]1O[C@H](O[C@H]2[C@H](O)[C@@H](O[C@H]3O[C@H](CO)[C@@H](O)[C@H](N)[C@H]3O)[C@H](N)C[C@@H]2N)[C@H](N)C[C@@H]1O` [tobramycin] (10 µM), the morphology score rises from -0.114 to 0.095.

First: COc1ccc(NS(=O)(=O)c2ccc(N)cc2)nn1 [sulfamethoxypyridazine] (10 µM)
Second: C[C@@H]1CN(Cc2ccc(F)cc2)CCN1C(=O)COc1ccc(Cl)cc1NC(N)=O (10 µM)
The morphology score of the first is higher: 0.0793 for the first, -0.0461 for the second.

Going from `CC(C)C(=O)Oc1ccc(CO)cc1[C@H](CCN(C(C)C)C(C)C)c1ccccc1` [fesoterodine] (10 µM) to `CC(Cc1cccc(C(F)(F)F)c1)NCCOC(=O)c1ccccc1` (stereo not given) [benfluorex] (10 µM), the morphology score falls from 0.096 to 0.0298.

First: O=C(Nc1cccnc1)c1cc(-c2ccnc(F)c2)ccc1OCc1ccccc1 (10 µM)
Second: CC(C)N(CCCCOCC(=O)NS(C)(=O)=O)c1cnc(-c2ccccc2)c(-c2ccccc2)n1 [selexipag] (10 µM)
The morphology score of the first is higher: -0.0646 for the first, -0.0772 for the second.

Going from `Nc1nccc2c1ncn2C1C=C(CO)C(O)C1O` (stereo not given) [3-deazaneplanocin-A] (10 µM) to `Nc1ncn([C@@H]2O[C@H](CO)[C@@H](O)[C@H]2O)c(=O)n1` [azacitidine] (0.833333 µM), the morphology score rises from -0.104 to -0.0243.

Going from `COC[C@@H](c1ccc(C(F)(F)F)cc1)N1CCN(C2(C)CCN(C(=O)c3c(C)ncnc3C)CC2)C[C@@H]1C` [vicriviroc] (10 µM) to `CO[C@@H]1COCC[C@@H]1N[C@@H]1CC[C@@](C(=O)N2CCc3ncc(C(F)(F)F)cc3C2)(C(C)C)C1` (10 µM), the morphology score falls from 0.189 to -0.21.

Compared with `CCCCCCCCCCC(C)(C)C(=O)Nc1c(OC)cc(OC)cc1OC` (10 µM), `CCCCOc1cc(C(=O)NCCN(CC)CC)c2ccccc2n1` [cinchocaine] (10 µM) is higher in morphology score: -0.024 for the first, 0.435 for the second.

Compared with `c1ccc(CC2=NCCN2)cc1` [tolazoline] (10 µM), `NC(=O)CN1CC(c2ccccc2)CC1=O` (stereo not given) [phenylpiracetam] (10 µM) is higher in morphology score: 0.146 for the first, 0.175 for the second.

Going from `CC(SC(=O)c1cccs1)C(=O)NCC(=O)O` (stereo not given) [stepronin] (10 µM) to `CCOC(=O)[C@H](CCc1ccccc1)N[C@@H](C)C(=O)N1CCC[C@H]1C(=O)O` [enalapril] (10 µM), the morphology score rises from -0.0157 to 0.198.

First: CCN1CCCC(OC(=O)C(c2ccccc2)c2ccccc2)C1 (stereo not given) [piperidolate] (10 µM)
Second: CC(COc1ccccc1)N(CCCl)Cc1ccccc1 (stereo not given) [phenoxybenzamine] (10 µM)
The morphology score of the first is higher: 0.17 for the first, 0.146 for the second.

Going from `CC(C)c1nc(N(C)S(C)(=O)=O)nc(-c2ccc(F)cc2)c1/C=C/[C@@H](O)C[C@@H](O)CC(=O)O` [rosuvastatin] (0.833333 µM) to `Nc1nc(=O)c2nc(CNc3ccc(C(=O)N[C@@H](CCC(=O)O)C(=O)O)cc3)cnc2[nH]1` [folic-acid] (10 µM), the morphology score falls from 0.322 to 0.207.

First: Cc1cc(C)c(NC(=O)C2CC3CCC2C3)c(C)c1 (stereo not given) (10 µM)
Second: CC[C@H](C)n1cc(C)c2c(C(=O)NCc3c(C)cc(C)[nH]c3=O)cc(-c3ccc(N4CCNCC4)nc3)cc21 (10 µM)
The morphology score of the first is higher: -0.102 for the first, -0.212 for the second.

Going from `Cn1c2cc([S+](C)[O-])sc2c2cnn(Cc3cccc(N)c3)c(=O)c21` (stereo not given) (10 µM) to `COc1cccc2c1c(O)c(C(=O)N(C)c1ccc(C(F)(F)F)cc1)c(=O)n2C` [tasquinimod] (10 µM), the morphology score rises from 0.0427 to 0.168.

Going from `Cn1nnc(-c2ccc(-c3ccc(N4C[C@H](CO)OC4=O)cc3F)cn2)n1` [tedizolid] (10 µM) to `Cc1c(F)cc(C(=O)NC2CC2)cc1-c1ccc(C(=O)NCC(C)(C)C)cn1` [losmapimod] (10 µM), the morphology score falls from 0.127 to 0.0455.

Going from `O=S1(=O)c2cccc3cccc(c23)N1CCCN1CCN(c2ccc(F)cc2)CC1` [fananserin] (10 µM) to `O=C(Oc1ccccc1C(=O)O)c1ccccc1O` [sasapyrine] (10 µM), the morphology score rises from -0.0356 to 0.0337.

Compared with `CC(c1cc2ccccc2s1)N(O)C(N)=O` (stereo not given) [zileuton] (10 µM), `CNC(=O)[C@H](Cc1c[nH]c2ccccc12)NC(=O)[C@@H](CC(=O)NO)CC(C)C` [ilomastat] (10 µM) is lower in morphology score: 0.0704 for the first, -0.0294 for the second.

Compared with `CN(C)NC(=O)CCC(=O)O` [daminozide] (10 µM), `O.O.O.O.O=C([O-])CC(O)(CC(=O)[O-])C(=O)[O-].[Li+].[Li+].[Li+]` [lithium-citrate] (10 µM) is higher in morphology score: 0.0765 for the first, 0.239 for the second.

First: C=C1CC[C@@H]2[C@](C)(CO)[C@H](O)CC[C@@]2(C)[C@@H]1C/C=C1/C(=O)OC[C@H]1O [andrographolide] (0.833333 µM)
Second: O=P(O)(O)CN(CCN(CP(=O)(O)O)CP(=O)(O)O)CP(=O)(O)O (10 µM)
The morphology score of the first is lower: 0.123 for the first, 0.137 for the second.
